{"source": "PubChem BioAssay AID720706", "about": "(Broad Institute, 2013)", "note": "Among all 350,000 compounds or so, about 5,500 (1.6%) were called active.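 The calls were made as follows: active = significant combined selectivity score with lowered wild-type GFP, culture density cut under 30%, mutant RFP and density less affected; inactive = any of these conditions unmet.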 The sample as a whole holds a higher share of actives than the screen did.", "data": [{"test": "GFP drop in mixed WT/humanized-ribosome E. coli culture – GFP/RFP fluorescence, OD600, single point, bacterial rRNA inhibitor project, primary screen (AID 720706)", "details": "E. coli WT GFP vs humanized-ribosome RFP mutants, 24 h; GFP signal change (wild-type ribosome): stronger effect = lower value, DMSO median 0, no signal -100; OD600 change: measured here: OD600 growth, DMSO median 0, no signal -100; RFP signal change: measured here: RFP humanized mutant strains, DMSO median 0, no signal -100, concentration not given here", "units": {"OD600 change": "%", "RFP signal change": "%"}, "values": [{"smiles": "CN(CC(=O)NCc1cccnc1)S(=O)(=O)c1cc(Cl)ccc1Cl", "GFP signal change (wild-type ribosome)": "5.23% (inactive)", "OD600 change": -2.3, "RFP signal change": -0.601}, {"smiles": "C[C@H](CO)N1C[C@H](C)[C@H](CN(C)CC2CC2)OCCCC[C@H](C)Oc2ccc(NS(=O)(=O)c3cccs3)cc2C1=O", "GFP signal change (wild-type ribosome)": "-0.767% (inactive)", "OD600 change": -2.73, "RFP signal change": -0.839}, {"smiles": "O=C(c1cccc(F)c1)N1C[C@H]2[C@@H](c3ccccc31)[C@@H](CO)N2C(=O)Cc1ccccc1", "GFP signal change (wild-type ribosome)": "2.22% (inactive)", "OD600 change": 9.86, "RFP signal change": -2.34}, {"smiles": "CC(C)=C1SC(N2CCN(c3ccc(C)c(Cl)c3)CC2)=NC1=O", "GFP signal change (wild-type ribosome)": "-1.49% (inactive)", "OD600 change": -2.03, "RFP signal change": -2.71}, {"smiles": "COc1ccc(-c2cnc3c(c2)C(=O)N([C@H](C)CO)C[C@@H](C)[C@H](CN(C)C(=O)Cc2ccncc2)O3)cc1", "GFP signal change (wild-type ribosome)": "-1.52% (inactive)", "OD600 change": 2.2, "RFP signal change": -0.471}, {"smiles": "CSc1ccccc1OCc1cc(C(=O)N(C)CCc2c(C)n[nH]c2C)no1", "GFP signal change (wild-type ribosome)": "-27.9% (inactive)", "OD600 change": -25.7, "RFP signal change": -4.44}, {"smiles": "Cc1noc(C)c1NC(=O)N(C)C[C@@H]1Oc2ccc(NC(=O)CCN3CCOCC3)cc2CC(=O)N([C@H](C)CO)C[C@@H]1C", "GFP signal change (wild-type ribosome)": "-0.675% (inactive)", "OD600 change": 4.65, "RFP signal change": -1.87}, {"smiles": "C[C@@H]1CN([C@H](C)CO)C(=O)c2cc(NC(=O)CCN3CCOCC3)ccc2O[C@H]1CN(C)Cc1ccc(Oc2ccccc2)cc1", "GFP signal change (wild-type ribosome)": "-0.524% (inactive)", "OD600 change": 2.21, "RFP signal change": -0.41}, {"smiles": "CCCN(CC1CC1)C(=S)NC(=O)c1ccccc1Br", "GFP signal change (wild-type ribosome)": "-22.1% (active)", "OD600 change": -12, "RFP signal change": -8.89}, {"smiles": "CCCOc1ccc(F)cc1-c1cc(C(=O)Nc2ccc(F)c(Cl)c2)[nH]n1", "GFP signal change (wild-type ribosome)": "-11.9% (inactive)", "OD600 change": -20.4, "RFP signal change": 8.72}, {"smiles": "C[C@@H]1CN([C@@H](C)CO)S(=O)(=O)c2ccc(C#C[C@@H](C)O)cc2O[C@@H]1CN(C)CC1CC1", "GFP signal change (wild-type ribosome)": "1.29% (inactive)", "OD600 change": -4.39, "RFP signal change": -1.26}, {"smiles": "COc1ccc(S(=O)(=O)Nc2ccc3c(c2)C(=O)N([C@H](C)CO)C[C@@H](C)[C@@H](CN(C)CC2CCCCC2)O3)cc1", "GFP signal change (wild-type ribosome)": "3.31% (inactive)", "OD600 change": -3.13, "RFP signal change": -1.7}, {"smiles": "COC(=O)c1ccc(COC(=O)CNC(=O)c2cccc(OC)c2)o1", "GFP signal change (wild-type ribosome)": "3.46% (inactive)", "OD600 change": 11.4, "RFP signal change": -1.13}, {"smiles": "Cc1ccc(S(=O)(=O)N(C)C[C@H]2Oc3c(NS(=O)(=O)c4cn(C)cn4)cccc3C(=O)N([C@@H](C)CO)C[C@H]2C)cc1", "GFP signal change (wild-type ribosome)": "4.44% (inactive)", "OD600 change": 5.92, "RFP signal change": -0.801}, {"smiles": "C[C@@H]1CN([C@H](C)CO)C(=O)c2cccc(NC(=O)Nc3ccc(F)cc3)c2O[C@@H]1CN(C)C(=O)Nc1ccc(C(F)(F)F)cc1", "GFP signal change (wild-type ribosome)": "-3.92% (inactive)", "OD600 change": -1.07, "RFP signal change": -2.09}, {"smiles": "CSc1ccc(CN(C)CC(=O)NCc2ccc(F)cc2)cc1", "GFP signal change (wild-type ribosome)": "-30.9% (active)", "OD600 change": -24.5, "RFP signal change": -8.04}, {"smiles": "CN(C)c1ccc(/C=C/C(=O)c2ccc(O)cc2)cc1[N+](=O)[O-]", "GFP signal change (wild-type ribosome)": "-22.5% (active)", "OD600 change": -13.8, "RFP signal change": 5.33}, {"smiles": "Cc1noc(C)c1NC(=O)Nc1ccc2c(c1)C(=O)N([C@H](C)CO)C[C@@H](C)[C@@H](CN(C)Cc1ccncc1)OCCCC[C@H](C)O2", "GFP signal change (wild-type ribosome)": "0.824% (inactive)", "OD600 change": 10.7, "RFP signal change": -1.14}, {"smiles": "CC(=O)Nc1ccc(OC(=O)COc2ccc(Br)cc2)cc1", "GFP signal change (wild-type ribosome)": "18.1% (inactive)", "OD600 change": 16.8, "RFP signal change": 1.93}, {"smiles": "C[C@@H]1CCCCO[C@H](CN(C)C(=O)NC2CCCCC2)[C@@H](C)CN([C@H](C)CO)C(=O)c2cc(NC(=O)CCC(F)(F)F)ccc2O1", "GFP signal change (wild-type ribosome)": "-0.169% (inactive)", "OD600 change": -3.94, "RFP signal change": -2.49}, {"smiles": "CN(C)CC#Cc1ccc([C@@H]2[C@H](CO)N3CCCCN(C(=O)NC4CCCC4)C[C@@H]23)cc1", "GFP signal change (wild-type ribosome)": "5.92% (inactive)", "OD600 change": 4.22, "RFP signal change": 0.0255}, {"smiles": "COc1ccc(Cl)cc1NC(=O)NCC1CCN(Cc2ccccc2F)CC1", "GFP signal change (wild-type ribosome)": "-5.44% (inactive)", "OD600 change": -28.5, "RFP signal change": 37.7}, {"smiles": "O=C(NC(=S)NC1CCS(=O)(=O)C1)c1cccc([N+](=O)[O-])c1", "note": "(stereo not drawn)", "GFP signal change (wild-type ribosome)": "3.91% (inactive)", "OD600 change": 8.03, "RFP signal change": -1.87}, {"smiles": "COc1ccc(N2CCN(C(=O)CCSCc3ccccc3F)CC2)cc1", "GFP signal change (wild-type ribosome)": "-33% (active)", "OD600 change": -17.7, "RFP signal change": -1.41}, {"smiles": "COc1ccccc1NC(=O)N1C[C@@H](O)COC[C@H]2O[C@@H](CC(=O)NCc3ccccc3)CC[C@@H]21", "GFP signal change (wild-type ribosome)": "-2.42% (inactive)", "OD600 change": -2.65, "RFP signal change": 2.34}, {"smiles": "C[C@@H]1CN([C@H](C)CO)S(=O)(=O)c2ccc(C#CC3CC3)cc2O[C@H]1CN(C)C(=O)C1CCCCC1", "GFP signal change (wild-type ribosome)": "-17.1% (inactive)", "OD600 change": -48, "RFP signal change": 15.7}, {"smiles": "Cn1cc(C2OC(=O)c3ccccc32)c2ccccc21", "note": "(stereo not drawn)", "GFP signal change (wild-type ribosome)": "-10.5% (active)", "OD600 change": -18.9, "RFP signal change": -4.84}, {"smiles": "Cc1noc(C)c1NC(=O)Nc1ccc2c(c1)C(=O)N([C@H](C)CO)C[C@@H](C)[C@H](CN(C)Cc1ccncc1)O2", "GFP signal change (wild-type ribosome)": "0.165% (inactive)", "OD600 change": 5.53, "RFP signal change": -0.035}, {"smiles": "Clc1ccc(Nc2ccc3ccccc3n2)cc1", "GFP signal change (wild-type ribosome)": "-54.6% (active)", "OD600 change": -30, "RFP signal change": -18}, {"smiles": "O=S(=O)(N[C@@H]1CC[C@H](CCn2cc(C3(O)CCCC3)nn2)O[C@@H]1CO)c1ccc(Cl)cc1", "GFP signal change (wild-type ribosome)": "1% (inactive)", "OD600 change": -3.78, "RFP signal change": -2.53}, {"smiles": "O=S(=O)(c1ccccc1)N1CC[C@@H]2[C@H]1c1cc(C#Cc3cccc(F)c3)ccc1N[C@@H]2CO", "GFP signal change (wild-type ribosome)": "-1.75% (inactive)", "OD600 change": 20.2, "RFP signal change": -0.35}]}]}
